Most compounds without a hit are left out; they make up all but 1.8% or so of the library.
NOD2 RIPK2 PPI – inhibitors of human NOD2-RIPK2 interaction; O43353; CHO BLA complementation NOD2-RIPK2, CCF4 ratio; inhibition, % at 4.98 µM; actives 0.38% (n = 360,000); in the data active means inhibition above about 21%
TLR4 MyD88 comp – blocks binding of human TLR4 to MyD88; O00206+Q99836; HeLa CL3-4 TLR4/MyD88 BLA complementation, FRET ratio; inhibition, % at 8.4 µM; actives 0.18% (n = 200,000); AID 861; in the data active means inhibition above about 25%
Mcl-1 Bim block – human Bim-Mcl-1 interaction inhibition; Q07820; Bead-based flow cytometry, Bim peptide-Mcl-1 binding; inhibition, % at 10 µM; actives 0.1% (n = 190,000); in the data active means inhibition above about 40%
TLR9-MyD88 block – inhibitors of human TLR9-MyD88 binding; Q9NR96+Q99836; CHO BLA complementation TLR9-MyD88, CCF4 FRET ratio; inhibition, % at 4.98 µM; actives 0.21% (n = 340,000);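 active means inhibition above the mean over all tested compounds plus 3 SD, cut at about 21% in these data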
Mcl1 Bid PPI – disrupts binding of human Mcl-1 to Bid peptide; TR-FRET Mcl-1/Bid-Dy647 peptide binding, 1536-well; actives 0.97% (n = 220,000); AID 1021; inhibition, % at 21.7 µM;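 active means compounds that cut the binding signal by more than half at the single screening dose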;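 further: His-tagged Mcl-1 with europium anti-His antibody binding Bid BH3 peptide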
Mcl1 Noxa PPI – disrupts binding of human Mcl-1 to Noxa peptide. inhibition, % at 21.7 µM. AID 1022. Q07820. TR-FRET Mcl-1/Noxa peptide binding, 2 h. actives 1.5% (n = 220,000);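 active means compounds that cut the protein-peptide binding signal by more than 50% relative to plate controls in a single-dose test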;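 further: His-tagged Mcl-1 with rhodamine Noxa BH3 peptide and terbium anti-His antibody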
TLR9-MyD88 cf – confirmation of human TLR9-MyD88 binding inhibitors; CHO TLR9/MyD88 BLA complementation, CCF4 FRET ratio; shares compounds with TLR9-MyD88 block; AID 540250; inhibition, % at 4.98 µM; actives 51% (n = 680);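 active means mean inhibition across three repeats above about 21% taken from the earlier screen, limit read from the data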;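 further: blue over green emission ratio reports constitutive TLR9 MyD88 association via BLA complementation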
BLA counter-1 – counter-screen for TLR9-MyD88 inhibitors: non-selective beta-lactamase inhibitors; shares compounds with TLR9-MyD88 block; CHO-BLA cells, CCF4 FRET ratio, BLA reporter; inhibition, % at 4.98 µM; actives 7% (n = 680); AID 540251;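 active means mean inhibition above a 50% cutoff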;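 further: counterscreen of TLR9-MyD88 hits on CMV-driven BLA in CHO-K1 cells; higher means less blue over green ratio so more BLA blockade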
TLR9 CHO tox – CHO cell toxicity counter-screen for TLR9-MyD88 inhibitors; AID 588336; inhibition, % at 4.98 µM; shares compounds with TLR9-MyD88 block; actives 39% (n = 680); TLR9-MyD88 CHO cells cytotoxicity, luminescence; in the data active means inhibition above about 11%
NOD2 RIPK2 conf – NOD2-RIPK2 interaction inhibition confirmed; CHO cells, NOD2-RIPK2 BLA complementation, CCF4 FRET; actives 70% (n = 1,200); shares compounds with NOD2 RIPK2 PPI; AID 624370; inhibition, % at 4.98 µM;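 active means mean inhibition across replicates above a set limit taken from the earlier primary screen, cut at about 21% in these data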
BLA counter-2 – counter-screen for NOD2-RIPK2 interaction inhibitors: BLA reporter; shares compounds with NOD2 RIPK2 PPI; CHO BLA reporter, CCF4 FRET ratio, counterscreen; inhibition, % at 4.98 µM; actives 57% (n = 1,200);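 active means mean inhibition above the low-control mean inhibition plus three low-control SD, cut at about 11% in these data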
Of the large screens only hits and unclear results are named; the others gave an inactive call (follow-up assays come after a bar, where shown).

CCN(CC)CCC=C(c1cccs1)c1cccs1	none (no result: TLR4 MyD88 comp, Mcl-1 Bim block, Mcl1 Bid PPI, Mcl1 Noxa PPI)
CC[C@@]1(O)C(=O)OCc2c1cc1n(c2=O)Cc2cc3c(CN(C)C)c(O)ccc3nc2-1	NOD2 RIPK2 PPI 72, TLR9-MyD88 block 54 (no result: TLR4 MyD88 comp, Mcl-1 Bim block, Mcl1 Bid PPI, Mcl1 Noxa PPI) | TLR9-MyD88 cf 49 | BLA counter-1 52 | TLR9 CHO tox 60 | NOD2 RIPK2 conf 81 | BLA counter-2 78
COc1cc(/C=N/Nc2ccc(S(N)(=O)=O)cc2[N+](=O)[O-])cc(OC)c1O	none (no result: TLR4 MyD88 comp, Mcl-1 Bim block)
Cc1cc(/C=N/NC(=O)c2ccncc2)c(C)n1-c1ccccc1	none
CC(C)(C)OC(=O)NCC(=O)Oc1cc2oc(=O)cc(-c3ccccc3)c2cc1Cl	NOD2 RIPK2 PPI 36, TLR9-MyD88 block 47 | TLR9-MyD88 cf inactive | BLA counter-1 inactive | TLR9 CHO tox inactive | NOD2 RIPK2 conf 43 | BLA counter-2 48
CC(=O)Nc1ccc2c(c1)Cc1cc(N3C(=O)C=CC3=O)ccc1-2	NOD2 RIPK2 PPI 33, TLR9-MyD88 block 33 (no result: TLR4 MyD88 comp, Mcl-1 Bim block, Mcl1 Bid PPI, Mcl1 Noxa PPI) | TLR9-MyD88 cf 56 | BLA counter-1 inactive | TLR9 CHO tox 99 | NOD2 RIPK2 conf 85 | BLA counter-2 30
O=C(c1cc(Cl)cc(Cl)c1)N1CCC2CC1c1cc(N3CCCCC3)ccc12 (stereo not drawn)	none (no result: TLR4 MyD88 comp, Mcl-1 Bim block, Mcl1 Bid PPI, Mcl1 Noxa PPI)
O=C(Nc1ccc(F)cc1)c1nc(S(=O)(=O)Cc2ccccc2)ncc1Cl	NOD2 RIPK2 PPI 93, TLR9-MyD88 block 36 (no result: TLR4 MyD88 comp, Mcl-1 Bim block, Mcl1 Bid PPI, Mcl1 Noxa PPI) | TLR9-MyD88 cf 48 | BLA counter-1 inactive | TLR9 CHO tox 99 | NOD2 RIPK2 conf 90 | BLA counter-2 43
Cc1ccccc1CS(=O)(=O)c1ncc(Cl)c(C(=O)Nc2ccc(F)cc2)n1	NOD2 RIPK2 PPI 94, TLR9-MyD88 block 34 (no result: TLR4 MyD88 comp, Mcl-1 Bim block, Mcl1 Bid PPI, Mcl1 Noxa PPI) | TLR9-MyD88 cf 34 | BLA counter-1 inactive | TLR9 CHO tox 90 | NOD2 RIPK2 conf 83 | BLA counter-2 33
O=C1/C(=C/c2cccc(F)c2)Oc2cc(O)ccc21	NOD2 RIPK2 PPI 32, TLR9-MyD88 block 25 (no result: TLR4 MyD88 comp, Mcl-1 Bim block, Mcl1 Bid PPI, Mcl1 Noxa PPI) | TLR9-MyD88 cf inactive | BLA counter-1 inactive | TLR9 CHO tox inactive | NOD2 RIPK2 conf 44 | BLA counter-2 42
Cc1ccc(NC(=O)c2nc(S(=O)(=O)Cc3ccccc3)ncc2Cl)cc1	NOD2 RIPK2 PPI 92, TLR9-MyD88 block 45 (no result: TLR4 MyD88 comp, Mcl-1 Bim block, Mcl1 Bid PPI, Mcl1 Noxa PPI) | TLR9-MyD88 cf 45 | BLA counter-1 inactive | TLR9 CHO tox 99 | NOD2 RIPK2 conf 90 | BLA counter-2 41
COc1cc(/C=N\NC(=O)c2ccc(-c3ccccc3)cc2)ccc1OCC(N)=O	none (no result: TLR4 MyD88 comp, Mcl-1 Bim block, Mcl1 Bid PPI, Mcl1 Noxa PPI)
Oc1ccc2nnc3c(Br)cnn3c2c1	NOD2 RIPK2 PPI 44, TLR9-MyD88 block 32 (no result: TLR4 MyD88 comp, Mcl-1 Bim block, Mcl1 Bid PPI, Mcl1 Noxa PPI) | TLR9-MyD88 cf 27 | BLA counter-1 inactive | TLR9 CHO tox inactive | NOD2 RIPK2 conf 60 | BLA counter-2 58
CN(C)C(CNC(=O)C1CCN(S(=O)(=O)c2ccccc2C(F)(F)F)CC1)Cc1ccccc1 (stereo not drawn)	none (no result: TLR4 MyD88 comp, Mcl-1 Bim block, Mcl1 Bid PPI, Mcl1 Noxa PPI)
O=C(/C=C/c1ccccc1)N(Cc1cccc(Cl)c1)C1CCS(=O)(=O)C1 (stereo not drawn)	none (no result: TLR4 MyD88 comp, Mcl-1 Bim block)
COc1ccccc1-c1cc(C(F)(F)F)nc(S(C)(=O)=O)n1	NOD2 RIPK2 PPI 25, TLR9-MyD88 block 26 (no result: Mcl-1 Bim block) | NOD2 RIPK2 conf 41 | BLA counter-2 inactive
COc1ccc(OC)c(NC(=O)c2nc(S(=O)(=O)Cc3ccccc3)ncc2Cl)c1	NOD2 RIPK2 PPI 94, TLR9-MyD88 block 57 (no result: TLR4 MyD88 comp, Mcl-1 Bim block, Mcl1 Bid PPI, Mcl1 Noxa PPI) | TLR9-MyD88 cf 53 | BLA counter-1 inactive | TLR9 CHO tox 99 | NOD2 RIPK2 conf 102 | BLA counter-2 49
CC(=O)NC(c1ccccc1)c1nc(-c2ccc(F)c(Cl)c2)cs1 (stereo not drawn)	none (no result: TLR4 MyD88 comp, Mcl-1 Bim block, TLR9-MyD88 block, Mcl1 Bid PPI, Mcl1 Noxa PPI)
